Results as given in PubChem BioAssay (Tox21).
Records with an inconclusive call do not appear. The source made the active and inactive calls. The call rests on the fitted dose curve; in most records, active means well fitted activation curve with a large enough effect in the signal ratio in the repeat runs (not every such curve was filed as active); inconclusive means weak or mixed curves, or effect the other way; inactive means no such curve, though single readings can be large or run the other way; the % refers to the signal ratio.

Each molecule was assayed against Peroxisome proliferator-activated receptor gamma (Homo sapiens) (UniProt P37231) (assay: qHTS assay to identify small molecule agonists of the peroxisome proliferator-activated receptor gamma (PPARg) signaling pathway (AID 743094)). Conditions: HEK293H PPARg-UAS-bla, beta-lactamase FRET ratio, 17 h; series mostly up to 57 µM.
Sequence of Peroxisome proliferator-activated receptor gamma (Homo sapiens) (P37231 whole entry, looked up): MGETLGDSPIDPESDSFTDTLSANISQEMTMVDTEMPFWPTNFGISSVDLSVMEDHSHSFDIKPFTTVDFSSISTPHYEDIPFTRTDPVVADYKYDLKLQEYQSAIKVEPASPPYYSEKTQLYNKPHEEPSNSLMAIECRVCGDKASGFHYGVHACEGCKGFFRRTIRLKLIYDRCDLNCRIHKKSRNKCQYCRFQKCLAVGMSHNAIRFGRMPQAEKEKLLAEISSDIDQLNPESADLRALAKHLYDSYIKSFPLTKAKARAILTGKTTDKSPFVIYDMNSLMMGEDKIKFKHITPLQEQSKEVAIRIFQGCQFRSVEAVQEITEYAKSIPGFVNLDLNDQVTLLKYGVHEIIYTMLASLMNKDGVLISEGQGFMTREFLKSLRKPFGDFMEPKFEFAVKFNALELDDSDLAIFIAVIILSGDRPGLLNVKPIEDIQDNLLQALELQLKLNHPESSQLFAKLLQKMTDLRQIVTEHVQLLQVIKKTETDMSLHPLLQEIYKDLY
Excerpt: U.S. Tox21 Program National Center for Advancing Translational Sciences [NCATS] NIH Chemical Genomics Center [NCGC] U.S. Environmental Protection Agency [EPA] National Institutes of Environmental Health Sciences [NIEHS] National Toxicology Program [NTP] U.S. Food and Drug Administration [FDA] Tox21 Assay Overview: The peroxisome proliferator-activated receptors (PPARs) are lipid-activated transcription factors of the nuclear receptor superfamily with three distinct subtypes namely PPAR alpha, PPAR delta (also called PPAR beta) and PPAR gamma (PPARg). All these subtypes heterodimerize with Retinoid X receptor (RXR) and these heterodimers regulate transcription of various genes. PPAR-gamma receptor (glitazone receptor) is involved in the regulation of glucose and lipid metabolism. To identify the compounds that activate PPAR-gamma signaling, GeneBLAzer PPAR gamma UAS-bla HEK293H cell line (Invitrogen, Carlsbad, CA, USA) containing a beta-lactamase reporter gene under control of the control of an upstream activator sequence (UAS) stably integrated into HEK293H cells was used to screen Tox21 compound library.
Tox21 Assay Protocol Summary: PPARg-bla cells were dispensed at 3000 cells/6uL/well in 1536-well black wall/clear bottom plates using a Multidrop Combi (Thermo Fisher Scientific, Waltham, MA) dispenser. After the assay plates were incubated at 37C and 5% CO2 for 5 h, 23 nL of compounds dissolved in DMSO, positive controls or DMSO only was transferred to the assay plate by a Pintool station (Kalypsys, San Diego, CA). The assay plates were incubated at 37C for 17 h. After 1 uL of LiveBLAzerTM B/G FRET substrate was added using a Bioraptr Flying Reagent Dispenser (FRD) workstation (Beckman Coulter, Indianapolis, IN, USA), the plates were incubated at room temperature for 1 h, and fluorescence intensity was measured by an Envision plate reader (PerkinElmer, Shelton, CT).

Compound | outcome
Nc1ncc([N+](=O)[O-])s1 | inactive
O=C(O)C(Br)Br | inactive
N#CN=C(N)N | inactive
CCOC(=O)CC(SP(=O)(OC)OC)C(=O)OCC (stereo not given) | inactive
COP(=S)(OC)Oc1ccc(SC)c(C)c1 | inactive
COC(=O)Nc1cccc(OC(=O)Nc2cccc(C)c2)c1 | inactive
CNc1cnn(-c2cccc(C(F)(F)F)c2)c(=O)c1Cl | inactive
CC(=O)/C=C/c1ccccc1 | inactive
Oc1c(Br)cc(Br)cc1Br | inactive
Cc1cccc(N)c1 | inactive
CCOP(=S)(OCC)Oc1ccc([N+](=O)[O-])cc1 | inactive
CC(C)(C)C(=O)CCl | inactive
C/C=C/c1ccc2c(c1)OCO2 | inactive
Cc1cccc(C)c1N | inactive
Cc1ccc(N)cc1 | inactive
C[C@H]1C(=O)O[C@@H]2CCN3CC=C(COC(=O)[C@](C)(O)[C@]1(C)O)[C@H]23 | inactive
Cc1cc(O)ccc1Cl | inactive
O=S(=O)(O)OOS(=O)(=O)O | inactive
CNC(=O)O/N=C(\SC)C(=O)N(C)C | inactive
N#Cc1cccc(C#N)c1 | inactive

Compound | outcome
CN(C)C(=O)Cl | inactive
Cc1cccc(N)c1C | inactive
CN(C)C(=O)C(c1ccccc1)c1ccccc1 | inactive
Cc1ccc(O)c(C)c1 | inactive
O=P1(NCCCl)OCCCN1CCCl (stereo not given) | inactive
CCNc1nc(Cl)nc(NC(C)C)n1 | inactive
CC[N+](=O)[O-] | inactive
OCc1ccco1 | inactive
CN(C)CCC#N | inactive
CCCCC(CC)C(=O)Cl (stereo not given) | inactive
COP(=S)(OC)SCN1C(=O)c2ccccc2C1=O | inactive
CCSC(=O)N1CCCCCC1 | inactive
CNC(=O)O/N=C/C(C)(C)S(C)=O (stereo not given) | inactive
CC12CC1(C)C(=O)N(c1cc(Cl)cc(Cl)c1)C2=O (stereo not given) | inactive
Cc1cccc(C)c1NC(=O)CN1CCCC1=O | inactive
Cc1ccc(N=C=O)cc1N=C=O | inactive
O=[N+]([O-])c1cc([As](=O)(O)O)ccc1O | inactive
Nc1ccc([As](=O)(O)O)cc1 | inactive
CN(C)NC(=O)CCC(=O)O | inactive
CCOP(=S)(OCC)Oc1cc(C)nc(C(C)C)n1 | inactive
